# From PubChem BioAssay (NCI)
# Compounds without any hit were thinned out: in the full panel of roughly 83,000, 20% have a hit.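 The test compound was applied at a single concentration to cells in 96-well plates for 48 hours, and percent growth was recorded.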 Active and inactive are the calls of the source. How the source made its calls: active means growth percent below 10; inactive means the rest.
# Tested on: NCI-H226 lung
# Assay: NCI-60 one-dose screen, 48 h (100 = growth as untreated, 0 = no growth, -100 = all killed)
# Settings: 10 µM unless noted
row,SMILES,growth
1,COc1ccc(-c2nn(-c3ccc(NC(=O)Nc4cc(C(F)(F)F)cc(C(F)(F)F)c4)cc3)cc2-c2ccncc2)cc1Cl,0.753% (active)
2,O=C(CNc1cccnc1)Nc1ccc(C(=O)/C=C/c2ccc(Cl)cc2)cc1,86.4% (inactive)
3,CCc1ccc(C2=C/C(=C/c3ccc(Cl)cc3)C(=O)N2CCc2ccc(S(N)(=O)=O)cc2)cc1,29.2% (inactive)
4,O=C(Nc1ccc(-n2ccc3c(NC(=O)c4ccccc4)nccc32)cc1)c1cccc(C(F)(F)F)c1,63.9% (inactive)
5,O=S(=O)(CCN1CCOCC1)Nc1cc(-c2ccc3ncnc(Nc4ccc(F)c(Cl)c4)c3c2)cnc1Cl,26.9% (inactive)
6,CCC1S/C(=N\N=C(/C)c2cc3ccccc3o2)N(c2ccccc2)C1=O (stereo not drawn),108% (inactive)
7,COc1cccc(-c2nc3sccn3c2-c2ccnc(NCCNC(=O)c3ccccc3)n2)c1,79.3% (inactive)
8,NC(N)=N/N=C/c1ccc([N+](=O)[O-])cc1,101% (inactive)
9,C#C[C@@]1(O)[C@@H](CO)O[C@@H](n2cc(Br)c3c(Cl)ccnc32)[C@@H]1O,47.2% (inactive)
10,CCOC(=O)C(C)(CSSCC(C)(NC(=O)c1ccc2ccccc2c1)C(=O)OCC)NC(=O)c1ccc2ccccc2c1 (stereo not drawn),97.9% (inactive)
11,O=C(C[n+]1cccc(Br)c1)c1ccc2c(c1)CCCC2,93.2% (inactive)
12,CCC(C)Nc1ccc(N)cc1 (stereo not drawn),42.5% (inactive)
13,Cc1cn(-c2nc3c(c(NCc4ccccc4)n2)COCC3)c2cccc(C(N)=O)c12,56.4% [0.5 µM] (inactive)
